# Screens deposited in PubChem by National Center for Advancing Translational Sciences (NCATS).
# Hits are enriched below; roughly 3.2% of the tested compounds scored in any of these assays.
# Sm TGR block = blocks Schistosoma mansoni thioredoxin glutathione reductase; Q962Y6; purified TGR, DTNB reduction, TNB absorbance 405 nm; Potency, µM (titrated, usually from 114 µM), most hits filed as inhibitors; 3% of 360,000 active; AID 485364; note: nearly all actives have a fitted effect of over 60% in size
#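 First, TGR (20 nM dispensed) and NADPH were mixed with compound. Second, a 15 min room-temperature incubation followed. Third, further NADPH and then DTNB were added to start the reaction. Finally, TNB absorbance was monitored kinetically.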
# RE007 growth inh = less growth of the S. pombe RE007 Vpr strain | Potency, µM (series often up to 92.2 µM), hits mostly inhibitors | AID 651644 | S. pombe RE007 Vpr strain, BacTiter-Glo ATP luminescence, 24 h | 0.21% of 360,000 active; active = well fitted falling curve with a large enough effect; inconclusive = small, poorly fitted or top-dose-only effect; inactive = no such curve, though single readings can be large or run the other way; note: nearly all actives have a fitted effect of over 50% in size
#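 Fission yeast RE007 carrying one integrated HIV-1 vpr copy, seeded at OD 0.01 in PMG+AL medium with 23 nL pinned compound. Grown 24 h at 30 degrees; viability read by BacTiter-Glo luminescence after 5 min.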
# AMA1-RON2 inh = inhibitors of Plasmodium falciparum AMA1-RON2 interaction. Potency, µM (series often up to 58.2 µM), hits mostly inhibitors. 0.2% of 360,000 active. AlphaScreen AMA1-biotinylated RON2 peptide binding. AID 720542; note: nearly all actives have a fitted effect of over 45% in size
#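 AMA1 (3D7) with his tag at 25 nM final met compounds first, then biotinylated RON2 peptide at 25 nM; detection used donor plus acceptor beads, 10 µg/mL apiece, read by AlphaScreen after 30 min at room temperature.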
# AmpC inh detg = blocks E. coli AmpC beta-lactamase in detergent assay. 0.041% of 370,000 active. Potency, µM (top dose mostly 114 µM), usual class: inhibitors. AID 485294. AmpC hydrolysis of nitrocefin, absorbance 480 nm, 0.01% Triton. P00811; note: nearly all actives have a fitted effect of over 25% in size
# Target sequence (P00811 whole entry, looked up): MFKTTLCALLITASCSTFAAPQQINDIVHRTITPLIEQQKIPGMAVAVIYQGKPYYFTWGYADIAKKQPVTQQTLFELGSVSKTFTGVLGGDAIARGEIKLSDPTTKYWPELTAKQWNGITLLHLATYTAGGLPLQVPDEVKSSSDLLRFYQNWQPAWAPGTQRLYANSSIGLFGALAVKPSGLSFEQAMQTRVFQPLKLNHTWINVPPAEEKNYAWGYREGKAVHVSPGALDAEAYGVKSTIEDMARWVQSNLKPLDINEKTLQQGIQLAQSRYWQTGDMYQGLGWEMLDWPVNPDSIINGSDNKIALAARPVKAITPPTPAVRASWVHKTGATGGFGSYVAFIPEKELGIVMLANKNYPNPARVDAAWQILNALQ
#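 20 mM phosphate pH 7.0 + 0.01% (detergent screen) or 0.0001% Triton X-100; 5.3 nM AmpC reagent; cpd preinc 15 min RT; nitrocefin (800 uM stock) to start; A480 q20 s × 4 min; Activity was normalised to no-enzyme and no-compound control wells.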
# AmpC no deterg = blocks E. coli AmpC beta-lactamase in detergent-free assay; Potency, µM (highest dose often 57.1 µM), usual class: inhibitors; P00811; 0.52% of 330,000 active; AmpC nitrocefin hydrolysis, absorbance 480 nm, 0.0001% Triton; note: nearly all actives have a fitted effect of over 20% in size
#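 AmpC (5.3 nM in the dispensed reagent) in 20 mM phosphate pH 7.0 with 0.01% (detergent screen) or 0.0001% Triton X-100 was preincubated with compounds for 15 min at room temperature. Nitrocefin was then added from an 800 uM solution, and hydrolysis was followed at 480 nm.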
# Hits are given with their value; i = inactive; ? = inconclusive; nt = not tested or not shown; ! = repeats disagree; [ ] = remark or other dose. Unless noted, calls come from the whole dose curve; as a rule, active = well fitted curve in the direction sought with a large enough effect; inconclusive = small, poorly fitted or top-dose-only effect, or another doubt; inactive = no such curve, though single readings can be large; an effect the other way counts as inactive or inconclusive.
SMILES,Sm TGR block,RE007 growth inh,AMA1-RON2 inh,AmpC inh detg,AmpC no deterg
CC(NC(=O)CCC(=O)Nc1ccccc1O)c1ccccc1 (stereo unspecified),nt,i,i,nt,nt
CCc1ccc(N2CSC3=C(C#N)C(c4cccs4)CC(=O)N3C2)cc1 (stereo unspecified),i,i,i,?,i
NS(=O)(=O)c1ccc(Sc2nc3ccccc3s2)c([N+](=O)[O-])c1,45µM,i,i,i,i
COc1cccc(CNC(=O)CSc2n[nH]c(-c3ccccc3Cl)n2)c1OC,i,nt,nt,i,nt
Cc1cc(C)nc(-n2nc(C)cc2NC(=O)CN2CCCC(C)C2)n1 (stereo unspecified),25µM,i,i,?,i
Cc1c(C(=O)Nc2ccccc2)sc2nc(-c3cc4ccccc4oc3=O)[nH]c(=O)c12,i,nt,nt,i,nt
COc1ccc(/C=C/C(=O)O)cc1S(=O)(=O)NCc1ccco1,?,i,i,i,i
CCOc1ccc(-c2cc3c(=O)n(Cc4nc(-c5cccc(OC)c5OC)oc4C)ccn3n2)cc1Cl,i,nt,nt,i,nt
NS(=O)(=O)c1ccc(N=Nc2c(O)[nH]c(=S)[nH]c2=O)cc1,i,i,i,i,i
COc1ccc(C2=CC(=O)C[C@H](c3ccc(OC)cc3)C2)cc1,i,i,i,i,i
Cc1ccc(S(=O)(=O)N/N=C/c2cc(Br)c(C)o2)cc1,0.1µM,i,i,?,i
CCOC(=O)c1c(C)nn(-c2ccc(NC(=O)/C=C/C(=O)O)cc2)c1C,50µM,i,i,i,i
COc1ccc(C2c3c(n(C)c4ccccc34)C(=O)N2CC(=O)Nc2ccccc2F)cc1 (stereo unspecified),i,nt,nt,i,nt
CCOC(=O)c1ccc(N2C(=O)CC(NC3CCN(C(=O)c4ccc(F)cc4)CC3)C2=O)cc1 (stereo unspecified),50.1µM,i,i,i,i
CCCOc1ccc(NC(=O)C(=O)NCCCN2CCOCC2)cc1,i,nt,nt,i,nt
S=C(NCc1ccncc1)Nc1ccccc1,i,i,i,i,i[2.29 µM]
O=C1CCCc2c1cc(C(=O)NC1CCSC1=O)c(=O)n2-c1ccccc1 (stereo unspecified),35µM,i,i,i,i
Cc1cccc(/C=N/NC(=O)c2ccc(NC(=O)c3ccc(F)cc3)cc2)n1,i,i,i,i,18µM
CC(=O)c1ccc(NC(=S)Nc2cccc(S(=O)(=O)Nc3c(C)n(C)n(-c4ccccc4)c3=O)c2)cc1,14µM,i,i,i,i
Cc1ccc(C(c2c(C)n(C)n(-c3ccccc3)c2=O)c2c(C)n(C)n(-c3ccccc3)c2=O)s1,25µM,i,i,i,i
O=C(CSc1cn(CC(=O)N2CCCCC2)c2ccccc12)Nc1ccccc1F,i,nt,nt,i,nt
O=C(OCc1nnc(-c2ccccc2)o1)c1ccc(CO)cc1,i,?,i,i,i
CC(=O)OCCCNc1cc(Sc2ccc(Cl)cc2)c2nonc2c1[N+](=O)[O-],3.16µM,i,i,i,i
N#CCC(=O)Nc1ccc(C(=O)OC(C(=O)Nc2cc(C(F)(F)F)ccc2Cl)c2ccccc2)cc1 (stereo unspecified),i,i,i,i,7.1µM
O=C(O)CCC(=O)CCC(=O)c1ccc(Cl)cc1,28.2µM,i,i,i,i
SMILES,Sm TGR block,RE007 growth inh,AMA1-RON2 inh,AmpC inh detg,AmpC no deterg
Cn1c(=O)c2c(-c3ccc(C(C)(C)C)cc3)n(N3CCOCC3)cc2n(C)c1=O,i,i,i,35µM,i
CCOC(=O)c1cccc(NC2c3ccccc3C(=O)N2Cc2ccco2)c1 (stereo unspecified),?,i,i,?,0.89µM
CCOc1ccc(N2C(=O)CC(NC3CCN(C(=O)c4ccc(F)cc4)CC3)C2=O)cc1 (stereo unspecified),17.8µM,?,i,i,i
O=[N+]([O-])c1ccccc1CN1CCN(S(=O)(=O)c2ccccc2)CC1,nt,i,i,nt,nt
Cc1nc2ccn(Cc3ccco3)c(=O)c2cc1C(=O)N1CCN(c2ccccc2F)CC1,i,nt,nt,i,nt
O=C(/C=C/c1ccco1)OCn1nnc2ccccc2c1=O,22µM,i,i,i,i
N#CCC(=O)Nc1ccc(C(=O)OCC(=O)Nc2ccc3ccccc3c2)cc1,i,i,i,i,20µM
CCOc1ccccc1NC(=O)N1CCN(Cc2nc3ccc(C)cc3o2)CC1,i,nt,nt,i,nt
O=C(C=Cc1ccco1)c1ccc2ccccc2c1,nt,i,?,nt,nt
COc1ccccc1CNC(=O)c1ccc(N2CCCC2)c(NC(=O)NCc2ccccc2)c1,i,nt,nt,i,nt
Cc1cc2n(n1)CCCN2C(=O)Nc1ccc(F)c(Cl)c1,i,nt,nt,i,nt
CCOC(=O)/C=C/C(=O)Nc1ccccc1-c1ccccc1NC(=O)/C=C/C(=O)OCC,13µM,i,i[2.32 µM],?,i
CCOc1cc(C2C(C#N)=C(N)SC(N)=C2C#N)ccc1OCCN1CCOCC1,22µM,i,i,?,i
CC(=O)N1CCCc2cc(S(=O)(=O)N3CCCCC3)ccc21,i,nt,nt,i,nt
Cc1[nH]c2ccccc2c1C(=O)C(C)OC(=O)c1ccc(NC(=O)CC#N)cc1 (stereo unspecified),i,i,i,i,i
Cc1noc(C)c1S(=O)(=O)Nc1ccc(C(=O)Nc2ccc(Br)cc2)cc1,i,nt,nt,i,nt
O=C(N/N=C/c1cccs1)c1cccc(NC(=O)c2ccc(Cl)cc2)c1,i,nt,nt,i,i
O=C(NCC(c1ccco1)S(=O)(=O)c1ccc(Cl)cc1)c1ccc(C(F)(F)F)cc1 (stereo unspecified),0.89µM,nt,nt,i,nt
Cc1cccc(C)c1NC(=O)COC(=O)c1c2c(nc3ccccc13)/C(=C\c1ccc3c(c1)OCO3)CCC2,i,i,i,i,28µM
O=C1ON=C(c2ccccc2)/C1=C/c1ccc(OS(=O)(=O)c2ccccc2)cc1,8.9µM,i,i,i,i
Cc1ccc(/C=C/C(=O)c2ccccc(=O)c2O)c(C)c1,14µM,?,i,?,?
CN(C)c1ncc(S(=O)(=O)c2ccc(Cl)cc2)c(-c2ccccc2)n1,i,i,i,i,i
CC(=O)c1ccc(NC(=O)c2ccc(-c3ccc(Cl)cc3)o2)cc1,40µM,nt,nt,i,nt
COc1ccc(C2=NN(C(=O)c3ccco3)C(c3cc4ccccc4nc3Cl)C2)cc1 (stereo unspecified),45µM,i,i,i,i
C=CCOc1ccc(C(c2c(C(=O)O)[nH]c3ccccc23)c2c(C(=O)O)[nH]c3ccccc23)cc1,i,i,i,i,22µM
C#CC(=O)N(c1cccc(OC)c1)C(C(=O)NC1CCCC1)c1cccs1 (stereo unspecified),7.9µM,i,i,i,i
CCOC(=O)C1CCN(C(c2ccccn2)c2c(C)[nH]c3ccccc23)CC1 (stereo unspecified),0.28µM,i,i,i,i
CCN(CC)CCCNC(=O)c1cn(CC)c2ccc(S(=O)(=O)N3CCC(C)CC3)cc2c1=O,i,nt,nt,i,nt
